Assay results as given in PubChem BioAssay (NCATS).
Unmarked numbers belong to inactive results. Records with an inconclusive call do not appear. Where a call stands in place of a potency, no number is given. The source made the active and inactive calls. Calls come from the whole dose curve; as a rule, active = well fitted curve in the direction sought with a large enough effect; inconclusive = small, poorly fitted or top-dose-only effect, or another doubt; inactive = no such curve, though single readings can be large; an effect the other way counts as inactive or inconclusive.

Legend:
[1] = biological target: Glutathione peroxidase 1 (Homo sapiens) (UniProt P07203); experiment: Primary qHTS Assay for Inhibitors of Recombinant Selenoprotein Glutathione Peroxidase 1 (GPX1) (AID 1845191); note: nearly all actives have a fitted effect of over 65% in size
Procedure, shortened: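 GR-coupled readout: NADPH consumption tracked by fluorescence, ex 340/em 450 nm, at t=0 and after 15 min at RT. Final mix 10 nM GPX1, 1 mM GSH, 0.5 mM CHP, 0.5 mM NADPH, 100 nM GR, 0.01% BSA, following 30 min enzyme–compound preincubation.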

[2] = biological target: Phospholipid hydroperoxide glutathione peroxidase GPX4 (Homo sapiens) (UniProt P36969); experiment: Primary qHTS Assay for Inhibitors of Recombinant Selenoprotein Glutathione Peroxidase 4 (GPX4) (AID 1845192); note: nearly all actives have a fitted effect of over 65% in size; for activity change, negative = inhibition: series mostly up to about 50 µM
Procedure, shortened: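 Steps: GPX4 plus compound, 30 min RT; add GR/GSH/NADPH master mix; start with cumene hydroperoxide; read 340/450 nm fluorescence at 0 and 15 min. Finals were 200 nM GPX4, 1 mM GSH, 0.5 mM CHP, 0.5 mM NADPH, 100 nM GR.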

[3] = biological target: Luciferin 4-monooxygenase (Photinus pyralis) (UniProt P08659); experiment: Primary firefly luciferase (FLuc) qHTS assay for identification of artifact compounds. (AID 1845220); note: nearly all actives have a fitted effect of over 60% in size; for activity change, negative = inhibition: series mostly up to about 54 µM
Procedure, shortened: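 Enzymatic FLuc inhibition assay: compounds pre-exposed to luciferin/ATP (10 uM each) for 15 min, then purified P. pyralis enzyme at 10 nM added. Read-out: luminescence at 5 min.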

[4] = Primary fluorescence-based thiol-reactive (MSTI) qHTS assay for identification of artifact compounds. (AID 1845221); note: nearly all actives have a fitted effect of over 65% in size; note: potency is the fitted concentration of half-maximal effect;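 for activity change, negative = thiol reactive: series mostly up to about 54 µM; thiol-reactive compounds lower the probe fluorescence signal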
Procedure, shortened: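 One-hour, room-temperature, dark incubation of compound with 4 uM MSTI in PBS (pH 7.4, 2% DMSO) precedes a fluorescence read at 525 nm excitation, 598 nm emission; Hill-equation fitting yields concentration-response values.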

[5] = system: Nanoluciferase (engineered Oplophorus gracilirostris luciferase); experiment: Primary Nanoluciferase (NLuc) qHTS assay for identification of artifact compounds. (AID 1845222);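 note: NLuc secreted into diluted conditioned medium of S16 cells; series mostly up to about 54 µM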
Procedure, shortened: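 S16 cell supernatant NLuc, 1:55; cpds qHTS; 15 min RT dark; Nano-Glo substrate 1:100, 5 min; luminescence; Hill fit of % inhibition.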

Chain of Glutathione peroxidase 1 (Homo sapiens) (P07203 whole entry, looked up): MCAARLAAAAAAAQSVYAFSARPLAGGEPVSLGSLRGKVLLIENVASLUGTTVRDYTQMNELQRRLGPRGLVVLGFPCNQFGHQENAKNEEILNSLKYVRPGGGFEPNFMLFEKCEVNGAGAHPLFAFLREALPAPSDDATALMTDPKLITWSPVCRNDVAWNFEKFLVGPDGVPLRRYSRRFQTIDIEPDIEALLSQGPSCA
Chain of Phospholipid hydroperoxide glutathione peroxidase GPX4 (Homo sapiens) (P36969 whole entry, looked up): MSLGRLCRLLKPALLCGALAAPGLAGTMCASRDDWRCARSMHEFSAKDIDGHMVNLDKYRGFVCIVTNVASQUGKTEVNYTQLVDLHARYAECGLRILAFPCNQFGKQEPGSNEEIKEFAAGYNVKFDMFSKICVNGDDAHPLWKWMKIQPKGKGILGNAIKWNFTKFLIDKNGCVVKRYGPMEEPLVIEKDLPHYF

SMILES | Potency [1] | Potency [2] | Potency [3] | Potency [4] | Potency [5] | activity change, negative = inhibition [3] | activity change, negative = thiol reactive [4] | activity, negative = inhibition [5] | outcome [3]
Cc1onc(-c2c(Cl)cccc2Cl)c1CC(=O)NCc1ccc(OCC(F)(F)F)nc1 | inactive | inactive | inactive | inactive | inactive |  |  |  | 
CCC(C)/C=C(C)/C=C/C1=CC2=C(Cl)C(=O)C(C)(OC(C)=O)C(=O)C2=CN1C(CC(=O)O)C(=O)O (stereo not given) | inactive | inactive | inactive | 0.733 µM (active) | inactive |  |  |  | 
CC1(C)CC[C@]2(C(=O)O[C@@H]3O[C@H](CO)[C@@H](O)[C@H](O)[C@H]3O)CC[C@]3(C)C(=CCC4[C@@]5(C)CC[C@H](OC6OC(C(=O)O)C(OC7OC(CO)C(O)C(O)C7O)C(O)C6O)C(C)(C)C5CC[C@]43C)C2C1 (stereo not given in full) | inactive | inactive |  |  |  | -0.627% [at 11.6 µM] | 280% [at 11.5 µM] | 0% [at 11.6 µM] | 
C=C1CC[C@@]2(OC1)O[C@H]1CC3[C@@H]4CC=C5C[C@@H](O)C[C@@H](O[C@@H]6OC[C@H](O)[C@H](O)[C@H]6O[C@@H]6O[C@@H](C)[C@H](O)[C@@H](O)[C@H]6O)[C@]5(C)C4CC[C@]3(C)[C@H]1[C@@H]2C (stereo not given in full) | inactive | inactive | inactive | inactive | inactive |  |  |  | 
C[C@@H]1O[C@@H](O[C@@H]2\C=C/C=C\C=C/C=C\C[C@H](C)OC(=O)/C=C\[C@H]3O[C@@H]3C[C@H](O)C[C@]3(O)C[C@@H](O)[C@@H](C(=O)O)[C@H](C2)O3)[C@H](O)[C@H](N)[C@@H]1O | inactive | inactive | inactive | inactive | inactive |  |  |  | 
CCc1cc(CC[C@]2(C3CCCC3)CC(O)=C(Cc3nc4nc(C)cc(C)n4n3)C(=O)O2)cc(CC)n1 | inactive | inactive | inactive | inactive | inactive |  |  |  | 
CC(=O)OC1CC(C(C)(C)O)OC2CCC3(C)OC4=C(C(=O)C=C5C(C)C(OC(C)=O)C6(C)C(C)OC546)C(O)C3C12C (stereo not given) | inactive | inactive | inactive | inactive | inactive |  |  |  | 
COc1cccc(OC)c1-c1cc(C(=O)N[C@@H](CC(C)C)C(=O)O)nn1-c1ccnc2cc(Cl)ccc12 | inactive | inactive | inactive | inactive | inactive |  |  |  | 
CC1(C)C=Cc2c(ccc3c2N=C2C(C)(C)[C@@H]4C[C@]56CCCN5C(=O)[C@@]4(C[C@]23O)NC6=O)O1 | inactive | inactive | inactive | inactive | inactive |  |  |  | 
COc1cccc(CN(C(=O)CC(C)(C)C)C2CC(C(=O)N3CCNCC3)N(Cc3ccc4c(c3)OCO4)C2)c1 (stereo not given) | inactive | inactive | inactive | inactive | inactive |  |  |  | 
CC(=O)O[C@H]1C[C@@]2(C)[C@@H](CC[C@H]3[C@@]4(C)C=CC(=O)[C@@H](C)[C@@H]4[C@H](OC(C)=O)C(=O)[C@@]32C)/C1=C(\CCC=C(C)C)C(=O)O | inactive | inactive | inactive | inactive | inactive |  |  |  | 
COc1cccc(CNc2ccc(S(=O)(=O)Nc3nc4ccccc4s3)cc2)c1O | inactive | inactive | inactive | inactive | inactive |  |  |  | 
OCC(O)C(c1c[nH]c2ccccc12)c1c[nH]c2ccccc12 (stereo not given) | inactive | inactive | inactive | 6.7 µM (active) | inactive |  |  |  | 
O=C(NCC(=O)N1CCCC1)Nc1ccc2ccccc2c1 | inactive | inactive | inactive | inactive | inactive |  |  |  | 
Cc1ccc(-c2c(-c3nn(C)c4ncnc(N5CC[C@H](N6CCCCC6)C5)c34)cnn2C)cc1 | inactive | inactive | inactive | inactive | inactive |  |  |  | 
Cc1nnc(-c2ccc3occ(-c4ccc(S(C)=O)cc4)c3c2)o1 (stereo not given) | inactive | inactive | inactive | inactive | inactive |  |  |  | 
C[C@@H]1O[C@@H](O[C@H]2[C@H](O)[C@@H](O[C@@H]3O[C@H](CO)[C@H](O)[C@H](O)[C@H]3O)[C@H](O[C@H]3CC[C@@]4(C)C(CC[C@]5(C)C4CC=C4[C@@H]6CC(C)(C)CC[C@]6(C(=O)O[C@@H]6O[C@H](CO)[C@@H](O)[C@H](O)[C@H]6O)CC[C@]45C)C3(C)C)O[C@@H]2C(=O)O)[C@H](O)[C@H](O)[C@H]1O (stereo not given in full) | inactive | inactive |  |  |  |  | 349% [at 11.5 µM] | 2.46% [at 11.6 µM] | inactive [at 11.6 µM]
Cc1ccccc1-c1cc(N2CCN(C)CC2)ncc1N(C)C(=O)C(C)(C)c1cc(C(F)(F)F)cc(C(F)(F)F)c1 | inactive | inactive | inactive | inactive | inactive |  |  |  | 
C[C@@H]1CCC2C(C)(C)[C@H](O)[C@H](O)C[C@]2(C)[C@@]12Cc1c(O)cc3c(c1O2)CN(CCCC(=O)O)C3=O (stereo not given in full) | inactive | inactive | inactive | inactive | inactive |  |  |  | 
CC1CCC2(C(=O)O)CCC3(C)C(=CCC4C5(C)C[C@@H](O)[C@@H](O)C(C)(CO)C5CCC43C)C2C1(C)O (stereo not given in full) | inactive | inactive | inactive | inactive | inactive |  |  |  | 
C=C(COC(=O)CC(C)C)C1Cc2cc(C(C)=O)ccc2O1 (stereo not given) | inactive | inactive | inactive | inactive | inactive |  |  |  | 
CCC(C)/C=C(C)/C=C/C(=O)C1CCC(O)C(C)(O)C1=O (stereo not given) | inactive | inactive | inactive | 23.8 µM (active) | inactive |  |  |  | 
CC(C)=CCC(O)[C@](C)(O)C1[C@H](O)C[C@@]2(C)C3CC=C4C(C[C@H](O)[C@@H](O[C@@H]5O[C@H](CO)[C@@H](O)[C@H](O)[C@H]5O)C4(C)C)[C@]3(C)C(=O)C[C@]12C (stereo not given in full) | inactive | inactive | inactive | inactive | inactive |  |  |  | 
